Bioassay records as filed in PubChem BioAssay.
Pf growth 96h: P. falciparum growth inhibition at 96 hour, primary screen for plastid delayed-death inhibitors | 6.9% of 320,000 active | Potency, µM (series often up to 28.7 µM), for inactives: at the highest dose activity change, negative = inhibition, most hits filed as inhibitors | P. falciparum luciferase reporter growth, 96 h; further: potency means the concentration at half of the fitted maximal effect; on the % scale 0 is the no-effect control and ±100 the full control effect
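Plates of compound plus infected erythrocytes (2% hematocrit, 0.05% parasitemia final) incubate 96 hours, 37 C, 5% CO2. Detection reagent added; reduced luminescence from the parasites' luciferase reporter flags inhibition.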
Pf growth 48h: inhibits P. falciparum growth in the first generation, 48 h; P. falciparum luciferase growth in erythrocytes, 48 h; Potency, µM (series often up to 28.7 µM), for inactives: at the highest dose activity change, negative = inhibition, usual class: inhibitors; 5.9% of 310,000 active; further: potency means the concentration at half of the fitted maximal effect; on the % scale 0 is the no-effect control and ±100 the full control effect
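Read-out is firefly luciferase luminescence from an integrated reporter in P. falciparum, so falling signal marks reduced parasite growth. Infected erythrocytes were at 2% hematocrit and 0.1% parasitemia (final) in Albumax-supplemented RPMI 1640.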
CHX counter: counter-screen hit for Shiga toxin inhibitors, cycloheximide. cell reporter, cycloheximide protein synthesis inhibition counterscreen. max response, %. 12% of 300,000 active. AID 2314; in the data active means max response mostly above about 13%, no sharp cut-off; inactive means mostly below about 14%; further: read at 38.3 µM for the half of the compounds with a filed dose; 0% is about no effect
NS1 inh: influenza NS1 inhibition | Potency, µM (doses to about 46.1 µM), inactives show top-dose activity, positive = more growth | 0.4% of 270,000 active | AID 2326; calls by dose curve; further: potency means the concentration at half of the fitted maximal effect; actives are rising curves; nearly all actives have a fitted effect of over 50% in size
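OD600 was taken as the measure of yeast growth restored by compound in an NS1-expressing S. cerevisiae strain. Cells had been washed out of glucose medium and diluted 1:100 into galactose -URA medium, pH 6.0.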
SARS PLP yeast: blocks SARS-CoV papain-like protease in a yeast assay. Potency, µM (series often up to 32.9 µM), for inactives: at the highest dose activity, positive = growth rescue, hits mostly activators. 0.19% of 330,000 active. S. cerevisiae expressing SARS-CoV PLpro, growth rescue; calls by dose curve; further: potency means the concentration at half of the fitted maximal effect; 0% is about no effect; nearly all actives have a fitted effect of over 55% in size
Shiga inhibitor: blocks Shiga toxin action in Vero cells; AID 2315; inhibition, % at 38.7 µM; Vero cells, Shiga toxin protein synthesis inhibition reporter; 9.2% of 290,000 active; in the data active means inhibition mostly above about 28%, no sharp cut-off; inactive means mostly below about 43%; further: 0% is about no effect
* = called active by the depositor; i = inactive; ? = inconclusive; . = no result shown. This is a sample that favours compounds with a hit; in the whole collection about 21% have one here. Unless noted, the call rests on the fitted dose curve; in most records, active means well fitted inhibition curve with a large enough effect; inconclusive means small, poorly fitted or top-dose-only effect, or another doubt; inactive means no such curve, though single readings can be large or run the other way.

SMILES | Pf growth 96h | Pf growth 48h | CHX counter | NS1 inh | SARS PLP yeast | Shiga inhibitor
Cc1cc([N+](=O)[O-])ccc1NC(=O)C(C)N1CCN(c2ccccn2)CC1 (centres undefined) | ? | -29% | 2 | -5% | 0% | -13
CCCN1CCC(=O)N([C@H](CSc2ccc(OC)cc2)Cc2ccccc2)CC1 | 2.9µM* | 10µM* | -1 | 7% | 4% | -6
CN(C(=O)CCCN1C(=O)c2ccccc2C1=O)C1CCCCC1 | -22% | ? | . | . | -4% | .
OCc1c(OCc2cccc(F)c2)ccc2ccccc12 | ? | 55% | 25* | -78% | . | .
CCOC(=O)c1ccc(NC(=O)c2sc3nc(N4CCOCC4)c4c(c3c2N)CCCC4)cc1 | ? | -8% | -8 | -2% | -6% | -5
CCN(CC)c1ccc(S(=O)(=O)N2CCOCC2)cc1NC(=O)CSC(=S)N1CCCC1 | 10µM* | ? | -1 | 16% | 9% | 15
CCCC(=O)c1ccc(N2CCN(C(=O)OCC)CC2)c(F)c1 | 9.3µM* | 5% | 23 | -22% | 3% | 54
CN(C(=O)COC(=O)CSc1cc(Cl)ccc1Cl)c1c(N)n(Cc2ccccc2)c(=O)[nH]c1=O | 9% | -2% | . | . | -6% | .
O=c1c2ccccc2cnn1-c1ccc(Cl)cc1 | i | 146% | 36* | -6% | 2% | 93*
CC1CC(C)CN(C2CCCCC2NS(=O)(=O)c2ccc(Cl)cc2)C1 (centres undefined) | 27% | -22% | -2 | -1% | 1% | -5
CC(=O)Nc1ccc(NC(=O)COC(=O)c2cnccn2)cc1 | 74% | 11% | 7 | 4% | -1% | 23
Cc1ccccc1-n1c(SCc2cc(=O)n3ccccc3n2)nc2[nH]ncc2c1=O | 13µM* | ? | -1 | 1% | -5% | -16
CCC1CCCCN1C(=S)NC1CCCCC1 (centres undefined) | 38% | -14% | -1 | -14% | 1% | 15
O=C(NC(=S)NCc1ccco1)c1cccc(Cl)c1 | 69% | ? | 2 | -31% | -7% | -25
CCc1ccc(N2C(=O)CC(N(CC3CCCO3)C(=O)/C=C/C(=O)O)C2=O)cc1 (centres undefined) | -23% | 0% | -1 | 4% | -12% | -4
CN1CCN(C(=O)COc2ccc3ccccc3c2)CC1 | 16% | 59% | 14* | 3% | 0% | 31*
S=C(NCc1ccncc1)Nc1ccc(Cl)c(Cl)c1 | ? | ? | -4 | -15% | -17% | -10
CC[C@H](C)C(C(=O)N1CCN(C(=O)OC(C)(C)C)CC1)n1cc(C(Cc2ccc(O)cc2)NC(=O)OC(C)(C)C)nn1 (some centres undefined) | 1.7µM* | ? | 1 | 1% | 1% | -11
Cc1[nH]c(=O)c(C#N)c(C)c1CCC(=O)NCc1cccc(C(F)(F)F)c1 | 52% | 0% | -5 | 10% | -3% | 5
O=C1N=C(N2CCN(c3cccc4ccccc34)CC2)S/C1=C/c1cccs1 | 9.3µM* | 8.3µM* | 9 | 7% | -1% | 1
CC1(C)N=C(N)NC(Nc2cccc(Br)c2)=N1 | 1.2µM* | . | -5 | -5% | 7% | -13
O=C1CCC(=O)N1CNc1ccc(Oc2ccccc2)cc1 | 2% | 9% | 2 | -16% | . | 23
Cc1cc(NC(=O)CN(C)CCOc2ccccc2)ccc1Br | 0% | -13% | 3 | . | -7% | 18
COc1cc(CCCN2C(N)=NC[C@@H]2Cc2ccc(O)cc2)cc(OC)c1OC | 2.3µM* | ? | -3 | -1% | 0% | 3
COc1ccc(NC(=O)CN(C)CC(=O)NCc2ccc(C)cc2)cc1 | 7% | -22% | . | . | 6% | .
COc1cc(Cl)c(C)cc1NC(=O)CN1C(=O)C2CC=CCC2C1=O (centres undefined) | . | . | . | . | 0% | .
CC(C(=O)N1CCc2ccccc21)N1CCN(S(=O)(=O)c2cccc(C(F)(F)F)c2)CC1 (centres undefined) | 13µM* | 12µM* | . | . | -11% | .
COc1ccc(CN(C)C(C)C(=O)Nc2ccc([N+](=O)[O-])cc2Cl)cc1OC (centres undefined) | 12µM* | ? | -3 | -14% | 3% | -10
CC(=O)C1=C(O)C(=O)N(c2ccccn2)C1c1ccc(Cl)cc1 (centres undefined) | -17% | 0% | 27* | 1% | 4% | 66*
